Laboratory results published in PubChem BioAssay.
Several values for one entry are separate records, joined by “and”; a condition that tells them apart may be missing. Equal entries are not always repeated. Activity calls are given as the source filed them.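 The calls were made as follows, unless noted: active = z-score of at least 1.8 in each of two replicates, scored against plate mean and spread of sample wells; inactive = the rest.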

Key:
[1] = liver-stage malaria parasite growth inhibition, primary screen, cell-based, HepG2, luciferase luminescence, HepG2 viability (AID 624349; in the data active = parasite load remaining mostly below about 12%, no sharp cut-off; inactive = mostly above about 10%;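 also: 100% = mean of DMSO negative control wells on the same plate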); conditions: P. berghei liver stage in HepG2, luciferase luminescence, concentration not given here; parasite load remaining: stronger effect = lower value; viability: measured here: HepG2 viability without parasites
[2] = Cy5 fluorescence interference with SSB-bound oligo, artefact control for HCV NS3 helicase inhibitor project, biochemical, NIH Clinical Collection, E. coli SSB (AID 743268; call rule not given here)
[3] = system: Hepatitis C virus NS3 helicase; experiment: HCV NS3 helicase inhibitors, primary screen, biochemical, fluorescence polarization, NIH Clinical Collection (AID 743270; call rule not given here); conditions: NS3 helicase binding to Cy5-dT15 DNA, stronger effect = higher value, concentration not given here
[4] = molecular target: Single-stranded DNA-binding protein (Escherichia coli (strain K12)) (UniProt P0AGE0); experiment: E. coli SSB displacement from DNA, counter-screen for HCV NS3 helicase inhibitor project, biochemical, fluorescence polarization, NIH Clinical Collection (AID 743271; in the data active = inhibition above about 28%); conditions: stronger effect = higher value, concentration not given here
[5] = fluorescence interference in NS3h assay format, artefact control for HCV NS3 helicase inhibitor project, biochemical, NIH Clinical Collection (AID 743272; call rule not given here;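 also: HCV NS3 helicase with a Cy5 labelled single stranded DNA probe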); conditions: fluorescence interference counterscreen, stronger effect = lower value
[6] = differential killing of epithelial or mesenchymal cells, primary screen, imaging, PC-3E GFP, TEM4-18 mCherry, co-culture (AID 1345086;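 active = compounds killing one labelled cell type while sparing the other, by normalised counts and ratio limits, not self-fluorescent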;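 as to all read-outs here: cells exposed to compound for 72 h before imaging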;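 as to red/green cell ratio (normalised): normalised mesenchymal count divided by normalised epithelial count so high means epithelial killing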); conditions: imaging cell counts, at 1 µM; for red/green cell ratio (normalised): actives lie on both sides, counts scaled to control wells, 1 = unselective
[7] = survival rescue of mitochondrial mutant cells in low glucose, primary screen, MELAS cybrids, Rieske KO mouse fibroblasts, CellTiter-Glo (AID 1508586;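 active = mean z-score across replicates of 1.96 or higher in either the MELAS or the Rieske mutant cell line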;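 also: z relative to plate mean and SD of compound and empty wells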)
[8] = molecular target: NAD(+) hydrolase SARM1 (Homo sapiens) (UniProt Q6SZW1); experiment: SARM1 TIR NADase inhibitors, cell lysate, NAD-Glo luminescence (AID 1508614;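 active = compound whose remaining NAD level is above about 45 nM, limit read from the data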;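 also: higher remaining NAD means stronger inhibition of SARM1 NADase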); conditions: SAM-TIR HEK293T lysate NADase, at 1 µM, stronger effect = higher value
Sequence of NAD(+) hydrolase SARM1 (Homo sapiens) (Q6SZW1 whole entry, looked up, the tested form may be a part): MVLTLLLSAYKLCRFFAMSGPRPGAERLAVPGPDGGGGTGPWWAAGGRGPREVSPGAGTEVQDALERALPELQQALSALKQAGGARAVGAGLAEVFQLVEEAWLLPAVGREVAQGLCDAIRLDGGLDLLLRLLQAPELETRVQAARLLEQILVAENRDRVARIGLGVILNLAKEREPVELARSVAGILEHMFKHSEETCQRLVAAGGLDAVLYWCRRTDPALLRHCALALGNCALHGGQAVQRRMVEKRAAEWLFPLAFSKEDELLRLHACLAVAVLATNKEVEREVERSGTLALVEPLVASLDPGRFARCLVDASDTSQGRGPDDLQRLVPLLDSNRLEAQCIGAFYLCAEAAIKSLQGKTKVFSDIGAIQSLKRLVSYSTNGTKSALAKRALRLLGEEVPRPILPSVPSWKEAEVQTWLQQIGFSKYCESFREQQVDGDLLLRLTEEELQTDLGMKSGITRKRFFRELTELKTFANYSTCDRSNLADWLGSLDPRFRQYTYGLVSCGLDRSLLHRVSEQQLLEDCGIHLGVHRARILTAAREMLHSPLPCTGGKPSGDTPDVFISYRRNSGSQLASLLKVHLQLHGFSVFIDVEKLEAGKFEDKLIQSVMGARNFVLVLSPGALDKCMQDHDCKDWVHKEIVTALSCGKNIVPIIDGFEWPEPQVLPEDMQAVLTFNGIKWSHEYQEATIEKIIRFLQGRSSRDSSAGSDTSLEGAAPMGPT

[9] = molecular target: Mitogen-activated protein kinase 7 (Homo sapiens) (UniProt Q13164); experiment: ERK5 transactivation activators in reporter cells, primary screen, cell-based, HTS (AID 1508626;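 active = luciferase signal above three times the same-plate solvent-only control wells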;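 also: luciferase driven by Gal4-ERK5 fusion binding five Gal4 sites before minimal TATA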); conditions: HeLa Gal4-ERK5 transactivation, 18 h, at 5 µM, stronger effect = higher value
Sequence of Mitogen-activated protein kinase 7 (Homo sapiens) (Q13164 whole entry, looked up, the tested form may be a part): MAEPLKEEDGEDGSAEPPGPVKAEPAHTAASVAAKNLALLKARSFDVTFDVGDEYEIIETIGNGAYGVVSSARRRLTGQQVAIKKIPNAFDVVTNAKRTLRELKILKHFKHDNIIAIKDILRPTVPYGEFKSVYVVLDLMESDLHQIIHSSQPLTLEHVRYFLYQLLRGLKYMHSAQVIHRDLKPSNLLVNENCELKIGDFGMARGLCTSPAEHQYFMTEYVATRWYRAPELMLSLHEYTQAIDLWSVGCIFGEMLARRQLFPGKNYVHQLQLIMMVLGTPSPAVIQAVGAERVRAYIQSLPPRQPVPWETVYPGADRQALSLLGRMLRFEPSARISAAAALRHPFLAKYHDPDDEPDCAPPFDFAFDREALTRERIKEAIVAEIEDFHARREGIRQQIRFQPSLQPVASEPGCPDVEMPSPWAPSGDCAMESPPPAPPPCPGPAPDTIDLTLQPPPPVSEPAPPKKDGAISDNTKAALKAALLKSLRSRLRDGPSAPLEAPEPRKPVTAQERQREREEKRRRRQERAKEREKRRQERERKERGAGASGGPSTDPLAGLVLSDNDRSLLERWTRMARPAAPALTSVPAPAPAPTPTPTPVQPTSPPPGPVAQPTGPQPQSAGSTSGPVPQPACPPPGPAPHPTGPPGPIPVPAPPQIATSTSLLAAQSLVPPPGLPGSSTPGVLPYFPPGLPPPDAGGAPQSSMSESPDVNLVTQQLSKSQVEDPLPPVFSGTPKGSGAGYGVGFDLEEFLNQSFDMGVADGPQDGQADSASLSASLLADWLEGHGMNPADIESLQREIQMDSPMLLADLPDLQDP

[10] = viability rescue of complex I mutant cybrids, primary screen, cell-based, galactose medium, ATP luminescence (AID 1645843); conditions: complex I mutant cybrid cells, 72 h, stronger effect = higher value;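 also: positive z means more ATP and so rescue of galactose-driven cybrid death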
[11] = system: F380Y; experiment: modulators of BK channel variants, profiling panel, selectivity assay, cell-based, U2OS BacMam, thallium flux, beta subunits (AID 1259406;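 active = thallium flux through the channel raised or lowered by more than 3 SD from vehicle-only wells, actives on both sides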;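 also: initial slope of Thallos dye fluorescence rise after thallium is added; log ratio against the mean of 0.3% DMSO vehicle wells on the same plate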); conditions: at 30 µM
[12] = system: F380Y/beta2Delta; experiment: as above; conditions: at 30 µM
[13] = molecular target: Calcium-activated potassium channel subunit alpha-1 (Homo sapiens) + Leucine-rich repeat-containing protein 26 (Homo sapiens) (UniProt Q12791+Q2I0M4); experiment: as above; conditions: F380Y/Slo1WT/gamma1, at 30 µM
Sequence of Calcium-activated potassium channel subunit alpha-1 (Homo sapiens) + Leucine-rich repeat-containing protein 26 (Homo sapiens) (Q2I0M4 whole entry, looked up, one chain of several): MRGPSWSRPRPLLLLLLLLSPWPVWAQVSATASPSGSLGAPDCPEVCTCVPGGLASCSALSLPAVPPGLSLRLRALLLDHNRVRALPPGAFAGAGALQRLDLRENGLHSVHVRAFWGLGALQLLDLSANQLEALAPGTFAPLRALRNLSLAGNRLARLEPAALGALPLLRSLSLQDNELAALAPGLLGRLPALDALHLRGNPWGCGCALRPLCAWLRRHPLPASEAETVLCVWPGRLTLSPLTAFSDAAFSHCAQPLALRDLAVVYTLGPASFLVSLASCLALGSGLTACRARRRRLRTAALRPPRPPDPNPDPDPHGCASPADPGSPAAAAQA

[14] = system: R275C; experiment: as above; conditions: at 30 µM
[15] = system: R275C/beta1; experiment: as above; conditions: at 30 µM
[16] = system: R275C/beta2Delta; experiment: as above; conditions: at 30 µM
[17] = hESC survival regulators, cell-based (AID 493140; call rule not given here;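 also: cells exposed to compounds for four days before counting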); conditions: human embryonic stem cell survival screen; stronger effect = higher value
[18] = molecular target: 6-phosphogluconate dehydrogenase, decarboxylating (Homo sapiens) (UniProt P52209); experiment: 6PGD enzyme inhibitors, primary screen, biochemical, human, recombinant enzyme, NADPH absorbance (AID 1159550;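 active = at least 20% inhibition of 6-phosphogluconate dehydrogenase activity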); conditions: recombinant 6PGD, NADPH absorbance 341 nm; at 10 µM; stronger effect = higher value
Sequence of 6-phosphogluconate dehydrogenase, decarboxylating (Homo sapiens) (P52209 whole entry, looked up): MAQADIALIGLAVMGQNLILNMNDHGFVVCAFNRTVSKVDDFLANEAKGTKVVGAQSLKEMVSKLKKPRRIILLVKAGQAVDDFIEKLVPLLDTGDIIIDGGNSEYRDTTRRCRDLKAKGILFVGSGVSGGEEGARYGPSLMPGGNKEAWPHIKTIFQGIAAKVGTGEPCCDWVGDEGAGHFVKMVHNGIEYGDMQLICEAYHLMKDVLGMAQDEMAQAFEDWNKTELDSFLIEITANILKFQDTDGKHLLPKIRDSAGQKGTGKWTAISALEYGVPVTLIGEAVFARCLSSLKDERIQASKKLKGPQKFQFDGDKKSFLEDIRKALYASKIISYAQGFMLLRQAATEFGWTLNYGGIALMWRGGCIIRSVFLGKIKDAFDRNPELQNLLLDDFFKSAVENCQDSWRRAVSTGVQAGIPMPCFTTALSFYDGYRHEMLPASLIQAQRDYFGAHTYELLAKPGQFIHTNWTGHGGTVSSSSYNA

[19] = sensitizers of A549 cells to miR-34 induction, primary screen, imaging, A549 dox-inducible miR-34, nuclei and caspase counts (AID 1347080;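 active = compounds whose cell count with miR-34 switched on is under 0.7 times the count with it off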); conditions: A549 miR-34 inducible, Hoechst nuclei count, 48 h
[20] = measured here: epithelial PC-3E GFP cell survival
[21] = measured here: mesenchymal TEM4-18 mCherry cell survival
[22] = MELAS cybrid survival, CellTiter-Glo 48 h, stronger effect = higher value
[23] = Rieske KO mouse fibroblast survival, CellTiter-Glo 72 h
[24] = stronger effect = lower value, cell number ratio, induced over uninduced
[25] = measured here: relative caspase fold change +Dox/-Dox
[26] = measured here: total cells with miR-34 induction, stronger effect = lower value
[27] = measured here: total cells without miR-34 induction

With `CC(C)(C(=O)O)c1ccc(C(O)CCCN2CCC(C(O)(c3ccccc3)c3ccccc3)CC2)cc1` (configuration not stated) the parasite load remaining [1] was 72.9% (inactive) and 85.2% (inactive) and 65.9% (inactive), the viability [1] was 89.9% and 71.9% and 128% and the fluorescence ratio [2] was 1.07 (inactive). For the same compound, the inhibition [3] was -4.09% (inactive), the inhibition [4] was 1.05% (inactive) and the fluorescence ratio [5] was 1.04 (inactive). For the same compound, the red/green cell ratio (normalised) [6] was 1.14 (inactive), the normalised cell number [6, 20] was 0.92 and the normalised cell number [6, 21] was 1.05. For the same compound, the z-score [7, 22] was -0.235 (inactive) and -0.763 (inactive), the z-score [7, 23] was -0.15 and -0.362 and the remaining NAD [8] was 10 nM (inactive). For the same compound, the luciferase signal [9] was 40 AU (inactive), the z-score [10] was 0.205 (inactive) and 1.1 (inactive) and -0.085 (inactive) and the log fold change Tl+ flux [11] was -0.178 (active). For the same compound, the log fold change Tl+ flux [12] was -0.00892 (inactive), the log fold change Tl+ flux [13] was 0.0201 (inactive) and the log fold change Tl+ flux [14] was 0.00746 (inactive). The log fold change Tl+ flux [15] was -0.0122 (inactive) and the log fold change Tl+ flux [16] was -0.0184 (inactive).

For `O=S(=O)(c1cccc2cnccc12)N1CCCNCC1`, the survival [17] was 467 (active), the parasite load remaining [1] was 62.2% (inactive) and 44.5% (inactive) and the viability [1] was 103% and 67.7%. The red/green cell ratio (normalised) [6] was 1.1 (inactive), the normalised cell number [6, 20] was 0.86 and the normalised cell number [6, 21] was 0.95. The z-score [7, 22] was -0.155 (inactive) and -0.944 (inactive), the z-score [7, 23] was -1.52 and 0.0333 and the remaining NAD [8] was 10 nM (inactive). The z-score [10] was -0.745 (inactive) and -1.1 (inactive).

In the case of `CN1c2ccccc2C(=O)N2CCc3c([nH]c4ccc(O)cc34)[C@H]21`, the inhibition [18] is reported as 3.55% (inactive).

For `CCC(C)C(N)C1=NC(C(=O)NC(CC(C)C)C(=O)NC(CCC(=O)O)C(=O)NC(C(=O)NC2CCCCNC(=O)C(CC(N)=O)NC(=O)C(CC(=O)O)NC(=O)C(Cc3cnc[nH]3)NC(=O)C(Cc3ccccc3)NC(=O)C(C(C)CC)NC(=O)C(CCCN)NC2=O)C(C)CC)CS1` (configuration not stated), the inhibition [18] was -5.55% (inactive).

In the case of `CC(C)c1c(C(=O)Nc2ccccc2)c(-c2ccccc2)c(-c2ccc(F)cc2)n1CC[C@@H](O)C[C@@H](O)CC(=O)O`, the inhibition [18] is reported as 17.2% (inactive), the fold change [19, 24] is reported as 1.27 (inactive) and the fold change [19, 25] is reported as 1.55. The cell count [19, 26] was 5410, the cell count [19, 27] was 4270 and the z-score [7, 22] was -2.11 (inactive). For the same compound, the z-score [7, 23] was -0.779, the remaining NAD [8] was 10 nM (inactive) and the luciferase signal [9] was 28 AU (inactive). The z-score [10] was -0.8 (inactive).

With `Cc1ccc(/C(=C\CN2CCCC2)c2ccccn2)cc1` the survival [17] was 11.5 (inactive), the inhibition [18] was 2.89% (inactive) and the red/green cell ratio (normalised) [6] was 1.28 (inactive). The normalised cell number [6, 20] was 0.94, the normalised cell number [6, 21] was 1.2 and the z-score [7, 22] was 0.293 (inactive) and -0.295 (inactive). The z-score [7, 23] was 0.187 and -0.783, the remaining NAD [8] was 10 nM (inactive) and the luciferase signal [9] was 152 AU (inactive). For the same compound, the z-score [10] was -0.245 (inactive) and -0.1 (inactive) and 0.365 (inactive).

With `COc1ccc2c(=O)cc(-c3ccccc3OC)oc2c1` the inhibition [18] was 3.35% (inactive).

For `C[C@@H](O[C@H]1OCCN(Cc2n[nH]c(=O)[nH]2)[C@H]1c1ccc(F)cc1)c1cc(C(F)(F)F)cc(C(F)(F)F)c1`, the parasite load remaining [1] was 26.3% (inactive), the viability [1] was 67.5% and the fold change [19, 24] was 0.959 (inactive). It also gave a fold change [19, 25] of 1.18, a cell count [19, 26] of 9050 and a cell count [19, 27] of 9430. For the same compound, the z-score [7, 22] was 0.822 and 0.307 (inactive), the z-score [7, 23] was 2.09 and 0.201 and the z-score [10] was -0.16 (inactive).
